# According to PubChem BioAssay (NCATS):
# Results filed as inconclusive are left out. A call without a number means that no potency is given here. Activity calls are given as the source filed them. Unless noted, the call rests on the fitted dose curve; in most records, active means well fitted curve in the direction sought with a large enough effect; inconclusive means small, poorly fitted or top-dose-only effect, or another doubt; inactive means no such curve, though single readings can be large; an effect the other way counts as inactive or inconclusive. Residues, ends and D or L forms follow the SMILES beside them. *: point of attachment. Cbz = O=C(OCc1ccccc1)*
# Columns and labels:
# [1] = Nrf2 qHTS screen for inhibitors: Validation (AID 493153; active means well fitted inhibition curve with a large enough effect in the main read-out, with a control signal flat, not every such curve was filed as active; further: potency means the concentration at half of the fitted maximal effect); details: Potency: luciferase luminescence; viability change: measured here: cytotoxicity max response
# Method in brief: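 A549 ARE_Fluc, 5% FBS OPTI-MEM; cpd titration, 18-24 h, 37°C/5% CO2. Read 1: CellTiter-Fluor (Ex 405/Em 525), cytotox. Read 2: luciferase lum, Nrf2 activity.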
# [2] = qHTS for Inhibitors of Cell Surface uPA Generation: Validation Assay (AID 493164);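 further: RAW 264.7 macrophage cells exposed to compound for 18 h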
# Method in brief: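 ATP-Lite luminescence read-out: ATP remains high when uPA activity-dependent LF translocation into the cytoplasm is blocked. RAW 264.7 cells, 18 h compound exposure at 37 C; 7-point titration, 2.45 nM to 38.3 uM final.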
# [3] = target: Galactokinase (Homo sapiens) (UniProt P51570); experiment: qHTS Validation Assay for Inhibitors of Human Galactokinase (GALK) (AID 493189)
# Method in brief: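 Enzyme activity is inferred from ATP consumption: human GALK phosphorylates galactose (100 uM) using 35 uM ATP for 1 h at room temperature, and luciferase-based Kinase-Glo Plus reports unconsumed ATP.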
# [4] = Validation screen for small molecules that induce DNA re-replication in SW480 colon adenocarcinoma cells (AID 504364)
# Method in brief: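 Image-based qHTS: compounds were incubated with SW480 cells for 48 hr, nuclei stained with Hoechst, and per-nucleus fluorescence intensity scanned to flag cells with excess DNA content.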
# [5] = target: Peptidyl-prolyl cis-trans isomerase NIMA-interacting 1 (Homo sapiens) (UniProt Q13526); experiment: qHTS Validation Assay to Find Inhibitors of Pin1 (AID 504536; active means well fitted inhibition curve with a large enough effect in the polarisation, with a control signal flat, not every such curve was filed as active; the % refers to the polarisation)
# Method in brief: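 Fluorescence polarization competition: compounds (titration) displace HiFluor-488-labeled Pin1-1b peptide from Pin1 (0.3 uM final) in pH 7.5 HEPES buffer with DTT, 10 min at room temperature; %Activity normalized to no-enzyme wells, curves fitted.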
# [6] = target: Phosphoglycerate kinase, glycosomal (Trypanosoma brucei brucei) (UniProt P07378); experiment: qHTS Validation Assay to Find Inhibitors of Phosphoglycerate Kinase (AID 504547); further: potency means the concentration at half of the fitted maximal effect
# Method in brief: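 Compounds are pinned into the substrate/PGK mixture, and GAPDH (100nM final) is added to start the reaction by producing 1,3-BPG. After 60 minutes at room temperature, Kinase-Glo Plus is added and luminescence is measured 10 minutes later.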
# [7] = target: phosphoglycerate mutase (Leishmania major) (UniProt Q4Q090); experiment: qHTS Validation Assay to Find Inhibitors of Phosphoglycerate Mutase (AID 504548); details: Potency: inhibition qHTS; further: series mostly up to about 58 µM
# Method in brief: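 Lm PGAM at 1.25 nM final with substrate in 100 mM TEA pH 7.6, 5 mM MgCl2, 0.01% Tween-20; 45 min at room temperature. Kinase-GloPlus added, 10 min, end-point luminescence read.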
# [8] = target: Ubiquitin carboxyl-terminal hydrolase 1 (Homo sapiens) (UniProt O94782); experiment: Inhibitors of USP1/UAF1: Pilot qHTS (AID 504865);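 further: rhodamine fluorescence freed from ubiquitin-rhodamine substrate followed over time; top concentration of the series differs between compounds; nearly all actives have a fitted effect of over 35% in size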
# Method in brief: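 Enzyme-free wells gave the negative control, while test wells held 1nM USP1/UAF1 preincubated with compound for 15 min at room temperature. Ub-Rho at 150nM final started the reaction, and fluorescence at 480/540 nm was recorded kinetically.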
# [9] = qHTS for Inhibitors of ATXN expression: Validation of Cytotoxic Assay (AID 588349)
# Method in brief: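 Titrated compounds are added to cultured HEK293 cells, which are then held at 37 degrees C for 72 hr; loss of intracellular ATP, measured with CellTiter Glo, indicates toxicity.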
# [10] = qHTS for Inhibitors of ATXN expression: Validation (AID 588378); further: series mostly up to about 57 µM; nearly all actives have a fitted effect of over 75% in size
# Method in brief: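 After a 2 h attachment and 24 h compound incubation, HEK293-ATXN2-FFLuc wells are read for fluorescence at 405 nm excitation/525 nm emission as a viability measure, then for Bright-Glo luminescence reflecting ATXN2 expression.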
# [11] = target: DNA dC->dU-editing enzyme APOBEC-3G (Homo sapiens) (UniProt Q9HC16); experiment: qHTS for inhibitors of Vif-A3G interactions: Validation (AID 588379)
# Method in brief: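 Yellow fluorescence (Ex 488, Em 500-530) of Vif-coexpressing HeLa A3G-eYFP cells, scanned by Acumen cytometer, reports blocked A3G degradation. Cells plated at 700/well overnight at 37 deg C before compound addition, then a further overnight compound incubation at 37 deg C.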
# Peptidyl-prolyl cis-trans isomerase NIMA-interacting 1 (Homo sapiens), sequence (Q13526 whole entry, looked up): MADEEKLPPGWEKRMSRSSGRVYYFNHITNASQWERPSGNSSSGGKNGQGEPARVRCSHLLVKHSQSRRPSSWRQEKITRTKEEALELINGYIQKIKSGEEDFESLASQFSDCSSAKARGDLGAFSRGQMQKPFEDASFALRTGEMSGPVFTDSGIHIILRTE
# Galactokinase (Homo sapiens), sequence (P51570 whole entry, looked up): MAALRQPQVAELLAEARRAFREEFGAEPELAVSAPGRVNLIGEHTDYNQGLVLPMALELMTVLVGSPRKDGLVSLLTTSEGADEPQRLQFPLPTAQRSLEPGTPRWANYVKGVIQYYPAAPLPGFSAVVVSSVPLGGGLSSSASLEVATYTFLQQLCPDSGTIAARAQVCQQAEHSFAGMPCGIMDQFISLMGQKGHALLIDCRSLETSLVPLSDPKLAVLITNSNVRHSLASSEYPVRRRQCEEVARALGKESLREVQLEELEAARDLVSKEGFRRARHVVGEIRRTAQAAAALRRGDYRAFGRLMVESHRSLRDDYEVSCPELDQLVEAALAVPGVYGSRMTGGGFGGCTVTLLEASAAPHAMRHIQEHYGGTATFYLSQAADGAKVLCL
# Ubiquitin carboxyl-terminal hydrolase 1 (Homo sapiens), sequence (O94782 whole entry, looked up): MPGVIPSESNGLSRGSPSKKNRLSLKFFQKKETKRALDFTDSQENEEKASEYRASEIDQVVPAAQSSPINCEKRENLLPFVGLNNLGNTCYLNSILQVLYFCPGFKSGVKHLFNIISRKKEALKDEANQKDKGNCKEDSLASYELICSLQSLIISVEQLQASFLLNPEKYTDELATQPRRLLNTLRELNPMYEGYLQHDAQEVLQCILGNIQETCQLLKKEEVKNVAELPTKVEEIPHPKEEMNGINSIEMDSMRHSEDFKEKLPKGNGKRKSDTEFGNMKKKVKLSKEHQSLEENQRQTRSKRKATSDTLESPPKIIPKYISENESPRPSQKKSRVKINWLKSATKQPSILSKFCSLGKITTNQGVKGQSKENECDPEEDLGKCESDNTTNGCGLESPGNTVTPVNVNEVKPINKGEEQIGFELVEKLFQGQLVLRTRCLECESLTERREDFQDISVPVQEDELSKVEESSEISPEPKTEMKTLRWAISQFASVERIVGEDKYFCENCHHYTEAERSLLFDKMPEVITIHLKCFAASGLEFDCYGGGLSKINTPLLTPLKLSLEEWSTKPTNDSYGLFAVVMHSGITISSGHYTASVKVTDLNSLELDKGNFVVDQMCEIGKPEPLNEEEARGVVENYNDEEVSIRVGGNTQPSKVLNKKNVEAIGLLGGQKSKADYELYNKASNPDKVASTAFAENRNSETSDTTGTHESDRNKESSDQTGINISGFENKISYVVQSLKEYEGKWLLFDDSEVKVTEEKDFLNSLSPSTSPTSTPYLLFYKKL
# phosphoglycerate mutase (Leishmania major), sequence (Q4Q090 1-553): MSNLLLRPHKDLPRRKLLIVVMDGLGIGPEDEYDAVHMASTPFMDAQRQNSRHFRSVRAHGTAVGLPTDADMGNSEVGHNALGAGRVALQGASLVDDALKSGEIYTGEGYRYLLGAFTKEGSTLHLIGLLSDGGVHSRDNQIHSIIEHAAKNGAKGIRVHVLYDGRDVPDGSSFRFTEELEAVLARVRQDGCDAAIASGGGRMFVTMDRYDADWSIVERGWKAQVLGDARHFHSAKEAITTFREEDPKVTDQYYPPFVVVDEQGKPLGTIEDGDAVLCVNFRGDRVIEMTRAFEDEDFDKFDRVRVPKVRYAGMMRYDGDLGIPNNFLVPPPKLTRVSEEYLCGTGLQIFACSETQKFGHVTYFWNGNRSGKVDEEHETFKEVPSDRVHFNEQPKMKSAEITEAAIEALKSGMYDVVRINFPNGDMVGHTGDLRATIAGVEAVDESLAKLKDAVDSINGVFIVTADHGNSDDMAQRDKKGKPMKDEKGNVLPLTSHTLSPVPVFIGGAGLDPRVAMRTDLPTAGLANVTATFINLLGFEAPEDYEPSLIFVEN
# Phosphoglycerate kinase, glycosomal (Trypanosoma brucei brucei), sequence (P07378 whole entry, looked up): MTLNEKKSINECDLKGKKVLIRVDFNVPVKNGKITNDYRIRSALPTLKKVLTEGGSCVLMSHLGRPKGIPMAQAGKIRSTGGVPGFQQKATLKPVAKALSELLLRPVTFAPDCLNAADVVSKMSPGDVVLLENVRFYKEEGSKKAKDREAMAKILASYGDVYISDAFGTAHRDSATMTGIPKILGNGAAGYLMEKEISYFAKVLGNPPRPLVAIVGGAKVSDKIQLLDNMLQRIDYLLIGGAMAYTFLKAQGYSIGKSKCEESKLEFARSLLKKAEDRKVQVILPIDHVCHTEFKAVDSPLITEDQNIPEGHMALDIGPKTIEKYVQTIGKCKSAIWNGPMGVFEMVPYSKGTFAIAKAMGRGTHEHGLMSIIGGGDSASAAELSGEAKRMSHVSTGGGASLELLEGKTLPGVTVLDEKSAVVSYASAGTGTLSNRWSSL
# DNA dC->dU-editing enzyme APOBEC-3G (Homo sapiens), sequence (Q9HC16 whole entry, looked up): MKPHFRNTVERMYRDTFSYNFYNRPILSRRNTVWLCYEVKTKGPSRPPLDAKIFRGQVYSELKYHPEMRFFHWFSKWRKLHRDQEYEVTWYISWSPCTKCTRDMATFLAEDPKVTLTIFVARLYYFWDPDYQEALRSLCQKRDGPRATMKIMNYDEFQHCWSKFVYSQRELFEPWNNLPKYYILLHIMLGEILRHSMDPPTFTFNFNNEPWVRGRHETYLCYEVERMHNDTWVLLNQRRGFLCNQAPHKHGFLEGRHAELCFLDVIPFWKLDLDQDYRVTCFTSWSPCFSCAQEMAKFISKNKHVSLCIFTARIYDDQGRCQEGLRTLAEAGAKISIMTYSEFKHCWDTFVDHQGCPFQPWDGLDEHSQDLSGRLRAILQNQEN
Compound,Potency [1],viability change [1],outcome [2],Potency [3],Potency [4],Potency [5],Potency [6],Potency [7],Potency [8],Potency [9],Potency [10],Potency [11]
O=C(O)Cc1c[nH]c2ccc(O)cc12,inactive,0.136%,inactive,inactive,inactive,inactive,inactive,inactive,inactive,,,
CN(C)CCC(c1ccc(Br)cc1)c1ccccn1 (stereo unspecified),inactive,3.82%,inactive,inactive,inactive,inactive,inactive,inactive,inactive,inactive,,
CCCCCCCCCC(=O)NC(CN1CCOCC1)[C@H](O)c1ccccc1 (stereo partly specified),inactive,-4.61%,inactive,inactive,inactive,inactive,inactive,inactive,inactive,inactive,,
COc1cc2c(CCNC(C)=O)c[nH]c2cc1O,inactive,-0.977%,inactive,inactive,inactive,inactive,inactive,inactive,inactive,inactive,inactive,
CC(/C=C/c1cccc(Oc2ccc(F)cc2)c1)N(O)C(N)=O (stereo unspecified),inactive,3.6%,inactive,inactive,inactive,inactive,inactive,inactive,inactive,inactive,inactive,
CC(C)C[C@H](NC(=O)[C@H](O)[C@H](N)Cc1ccccc1)C(=O)O,inactive,5.98%,inactive,inactive,inactive,inactive,inactive,inactive,inactive,inactive,inactive,
N=C(N)c1ccc(N)cc1,inactive,3.63%,inactive,inactive,inactive,inactive,inactive,inactive,inactive,inactive,inactive,
CCCCCC(O)CCCC(=O)O (stereo unspecified),inactive,0.592%,inactive,inactive,inactive,inactive,inactive,inactive,inactive,inactive,inactive,
COc1ccc(-c2ccc(N)[n+](CCCC(=O)O)n2)cc1,inactive,1.33%,inactive,inactive,inactive,inactive,inactive,inactive,inactive,inactive,inactive,
CCN(c1nc(N)c(C(=O)N=C(N)N)nc1Cl)C(C)C,inactive,-6.66%,inactive,inactive,inactive,inactive,inactive,inactive,inactive,inactive,,
c1ccc2c(c1)CC(N1CCN(c3cccc4c3OCCO4)CC1)C2,inactive,3.52%,inactive,inactive,inactive,inactive,inactive,inactive,inactive,inactive,inactive,
C[C@@H](NCCc1ccc(O)cc1)[C@@H](O)c1ccc(O)cc1,inactive,9.14%,inactive,inactive,inactive,inactive,inactive,inactive,inactive,inactive,inactive,
C=CCN1CCc2cc(O)c(O)cc2C(c2ccccc2)C1 (stereo unspecified),inactive,-2.64%,inactive,inactive,inactive,inactive,inactive,inactive,inactive,,,
NCC(O)C1CCCCCCC1 (stereo unspecified),inactive,3.56%,inactive,inactive,inactive,inactive,inactive,inactive,inactive,,,
CC(C)[C@H](NC(=O)OCc1ccccc1)C(=O)N[C@H](C=O)Cc1ccccc1 (Cbz-Val-Phe-aldehyde),inactive,13.7%,inactive,inactive,inactive,inactive,inactive,,,,,
Oc1ccc(Cn2cc[nH]c2=S)cc1,inactive,0.593%,inactive,inactive,inactive,inactive,inactive,inactive,inactive,inactive,inactive,
C[N+](C)(C)CC=O,inactive,2.93%,inactive,inactive,inactive,inactive,inactive,inactive,inactive,inactive,inactive,
C[C@@]1(C2CCCC2)Cc2cc(OCC(=O)O)c(Cl)c(Cl)c2C1=O,inactive,-4.41%,inactive,inactive,inactive,inactive,inactive,inactive,inactive,inactive,inactive,
NC(N)=[N+]1CCc2ccccc2C1,16.4 µM (active),6.22%,inactive,inactive,inactive,inactive,inactive,inactive,inactive,inactive,inactive,
Cc1ccc([N+](=O)[O-])cc1S(=O)(=O)N(C)C,inactive,3.59%,inactive,inactive,inactive,inactive,inactive,inactive,inactive,inactive,inactive,
Cn1c(=O)[nH]c2ncn(C)c2c1=O,inactive,1.53%,inactive,inactive,inactive,inactive,inactive,inactive,inactive,inactive,inactive,
CNc1ncnc2c1ncn2[C@H]1C[C@H](OP(=O)(O)O)[C@@H](COP(=O)(O)O)O1,inactive,-10.4%,inactive,inactive,inactive,inactive,inactive,inactive,inactive,inactive,inactive,

Compound,Potency [1],viability change [1],outcome [2],Potency [3],Potency [4],Potency [5],Potency [6],Potency [7],Potency [8],Potency [9],Potency [10],Potency [11]
COc1cc(C(O)CO)ccc1O (stereo unspecified),inactive,3.88%,inactive,inactive,inactive,inactive,inactive,inactive,inactive,inactive,inactive,
Cn1c(=O)c2[nH]c(C3CCCC3)nc2n(C)c1=O,inactive,1.08%,inactive,inactive,inactive,inactive,inactive,inactive,inactive,inactive,inactive,
N=C(N)c1ccccc1,inactive,6.8%,inactive,inactive,inactive,inactive,inactive,inactive,inactive,inactive,inactive,
CC(=O)NCCc1c[nH]c2ccc(O)cc12,inactive,-0.372%,inactive,inactive,inactive,inactive,inactive,inactive,inactive,inactive,,
CCCN(CCc1ccccc1)C1CCc2c(O)cccc2C1 (stereo unspecified),inactive,-8.23%,inactive,inactive,inactive,inactive,inactive,inactive,inactive,inactive,,
N[C@@H](Cc1ccc(F)cc1)C(=O)O,inactive,-9.16%,inactive,inactive,inactive,inactive,inactive,inactive,inactive,inactive,,
CC1CCN=C(N)S1 (stereo unspecified),inactive,9.66%,inactive,inactive,inactive,inactive,inactive,inactive,inactive,inactive,inactive,
N=S(=O)(O)Cc1noc2ccccc12,inactive,0.163%,inactive,inactive,inactive,inactive,inactive,inactive,inactive,inactive,inactive,
COc1ccccc1N1CCN(CCCNc2c(C)c(=O)n(C)c(=O)n2C)CC1,inactive,3.58%,inactive,inactive,inactive,inactive,inactive,inactive,inactive,inactive,inactive,
N[C@@H](Cc1c[nH]c2ccccc12)C(=O)O,inactive,-4.03%,inactive,inactive,inactive,inactive,inactive,inactive,inactive,inactive,,
CC(C)NCC(O)COc1ccc(CC(N)=O)cc1 (stereo unspecified),inactive,0.809%,inactive,inactive,inactive,inactive,inactive,inactive,inactive,inactive,inactive,
Cc1ccc2c(c1)C(N1CCN(C)CC1)=Nc1cccnc1N2,inactive,3.55%,inactive,inactive,inactive,inactive,inactive,inactive,inactive,inactive,inactive,
NCC(O)c1ccc(O)c(O)c1 (stereo unspecified),inactive,3.36%,inactive,inactive,inactive,inactive,4.78 µM (active),inactive,inactive,inactive,inactive,
O=C(O)c1cc(=O)cc(C(=O)O)[nH]1,inactive,-5.74%,inactive,inactive,inactive,inactive,inactive,inactive,inactive,inactive,,
Cn1cc(C(F)(F)F)nc1-c1ccc(OCC(O)CNCCOc2ccc(O)c(C(N)=O)c2)cc1 (stereo unspecified),inactive,6.58%,inactive,inactive,inactive,inactive,inactive,inactive,inactive,inactive,inactive,
N[C@@H](CCCC(=O)O)C(=O)O,inactive,7.86%,inactive,inactive,inactive,inactive,inactive,inactive,inactive,inactive,inactive,
C#CCn1c(=O)c2c(ncn2C)n(C)c1=O,inactive,4.85%,inactive,inactive,inactive,inactive,inactive,inactive,inactive,inactive,inactive,
NOCC(=O)O,inactive,18.2%,inactive,inactive,inactive,inactive,inactive,inactive,inactive,inactive,inactive,
N=C(N)SCCN,inactive,0.333%,inactive,inactive,inactive,inactive,inactive,inactive,inactive,inactive,inactive,inactive
NC1(C(=O)O)CCCCC1,inactive,-4.89%,inactive,inactive,inactive,inactive,inactive,inactive,inactive,inactive,inactive,
CCCCCCCCCC[Si](C)(C)CCC(=O)NC(Cc1ccc(C)cc1)c1ccccc1 (stereo unspecified),inactive,-1.11%,inactive,inactive,inactive,inactive,inactive,inactive,inactive,inactive,inactive,
